The record followed here is PubChem BioAssay (NCATS).

Inconclusive results are not listed. A number with no mark means an inactive call. Active and inactive are the calls of the source. The call rests on the fitted dose curve; in most records, active means well fitted curve in the direction sought with a large enough effect; inconclusive means small, poorly fitted or top-dose-only effect, or another doubt; inactive means no such curve, though single readings can be large; an effect the other way counts as inactive or inconclusive.

The target in assay [1] is Dual specificity protein kinase CLK4 (Homo sapiens) (UniProt Q9HAZ1). Put plainly: qHTS Assay for Inhibitors of CDC-like Kinase 4 (Kinase-Glo Assay) (AID 1770). Further: potency means the concentration at half of the fitted maximal effect; nearly all actives have a fitted effect of over 65% in size. The gist of the method:
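Recombinant human Clk4 (25 nM) phosphorylated RS repeat peptide (100 uM) with 1 uM ATP in Tris pH 7.5/MgCl2/EGTA/DTT/Triton buffer for 4.5 h at room temperature. Residual ATP was quantified by Kinase-Glo luciferase luminescence.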

Assay [2] has the same target. Put plainly: qHTS Assay for Inhibitors of CDC-like Kinase 4 (ADP-Glo Assay) (AID 1771). Further: potency means the concentration at half of the fitted maximal effect; nearly all actives have a fitted effect of over 70% in size. The gist of the method:
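Compounds are pin-transferred onto substrate mix (100 uM RS peptide, 1 uM ATP), then 25 nM Clk4 is added. After 1 hr at room temperature, ADP-Glo reagent runs 45 min, detection reagent 30 min, then luminescence is read.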

For assay [3] the target is unchanged. Put plainly: qHTS Assay for Inhibitors of CDC-like Kinase 4 (ADP-FP Assay) (AID 1795). Further: potency means the concentration at half of the fitted maximal effect; nearly all actives have a fitted effect of over 60% in size. The gist of the method: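 Recombinant human Clk4 (6.25 nM) phosphorylated RS repeat peptide (100 uM) with 1 uM ATP in Tris pH 7.5/MgCl2/EGTA/DTT/Triton buffer for one hour. ADP was quantified by Transcreener competitive fluorescence polarization against an ADP calibration curve.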

The target of assay [4] is Rap guanine nucleotide exchange factor 3 (Homo sapiens) (UniProt O95398). Put plainly: Confirmatory qHTS for antagonist of cAMP-regulated guanine nucleotide exchange factor 3 (EPAC1) (AID 1645880). Further: nearly all actives have a fitted effect of over 55% in size. Further: potency means the concentration at half of the fitted maximal effect. The gist of the method:
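Released BODIPY-GDP fluoresces less than Rap1-bound BODIPY-GDP; the signal is followed at 480/540 nm at 5-min intervals over 30 min, after 5 min at room temperature. Reactions contain 100 nM EPAC1, 250 nM RAP1B-BODIPY-GDP and 50 uM GDP; results are normalized to ATA and DMSO.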

Assay [5] shares this target. The experiment in a line: Confirmatory qHTS for agonist of cAMP-regulated guanine nucleotide exchange factor 3 (EPAC1) (AID 1645881).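 Further: EPAC1 catalysed release of BODIPY-GDP from Rap1B seen as fluorescence loss; 100% = effect of cAMP agonist control; nearly all actives have a fitted effect of over 75% in size.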
For assay [6], the target named is Rap guanine nucleotide exchange factor 4 (Homo sapiens) (UniProt Q8WZA2). The experiment in a line: Confirmatory qHTS for agonist of cAMP-regulated guanine nucleotide exchange factor 4 (EPAC2) (AID 1645884).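 Further: nucleotide exchange releases bodipy-GDP from Rap1 and this lowers its fluorescence; on the % scale 0 is the no-effect control and ±100 the full control effect; nearly all actives have a fitted effect of over 65% in size.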
Assay [7] has the same target. Put plainly: Confirmatory qHTS for antagonist of cAMP-regulated guanine nucleotide exchange factor 4 (EPAC2) (AID 1645885). Further: nearly all actives have a fitted effect of over 25% in size. On activity change, negative = inhibition: on the % scale 0 is the no-effect control and ±100 the full control effect.
Assay [8] addresses Rap guanine nucleotide exchange factor 3 (Homo sapiens) (UniProt O95398). Put plainly: Counterscreen qHTS for antagonist of cAMP-regulated guanine nucleotide exchange factor 3 (EPAC1) (AID 1645888). Further: % of control where 0% means no effect. The method in brief:
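Measured: fluorescence of BODIPY-GDP bound to Rap1B, which falls as exchange proceeds. Conditions include 50 uM competing GDP, 5 and 30 min reads, and a later cAMP challenge for antagonist detection.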

A short description of assay [9]: Confirmatory qHTS for small molecule stabilizers of the endoplasmic reticulum resident proteome: Secreted ER Calcium Modulated Protein (SERCaMP) assay (AID 1508628). Further: potency means the concentration at half of the fitted maximal effect; nearly all actives have a fitted effect of over 40% in size. The method in brief:
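Reporter secretion upon ER calcium depletion (100 nM thapsigargin, 4 h, 37C) is measured as medium luminescence with coelenterazine, after 16 h compound pretreatment of SH-SY5Y-GLuc-SERCaMP cells; primary at three concentrations up to 38.3 uM, follow-up at 11 (up to 76.6 uM).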

Assay [10] can be described thus: NCATS anti-infectives library activity on HEK293 viability as a counter-qHTS vs the C. elegans viability qHTS (AID 1745854).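 Further: HEK293 cells exposed to compounds for 24 hr before the viability read; on the % scale 0 is the no-effect control and ±100 the full control effect.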 The method in brief: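 Counter-screen for cytotoxicity: HEK293, 24 hr, 37C, compounds up to 41.7 uM final (a dilution series, 1:5). Readout CellTiter-Glo luminescence, 10 min RT. Digitonin control, 83.3 uM final.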
Assay [11] has as its target Calcium and integrin-binding protein 1 (Homo sapiens) (UniProt Q99828). Put plainly: Primary qHTS for Identification of Calcium Integrin Binding Protein 1 (CIB1) Competitor (AID 1508620).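 Further: GST tagged CIB1 binding a fluorescein labelled alphaIIb integrin peptide tracer; top concentration of the series differs between compounds; on the % scale 0 is the no-effect control and ±100 the full control effect.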 The gist of the method:
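Fluorescence polarization competition: CIB1-GST (1 uM final) preincubated with compound 15 min at room temperature, then FITC-labeled alphaIIb peptide (100 nM final) added for another 15 min. Polarization read at Ex 480/Em 540.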

Assay [12] has as its target N-terminal Xaa-Pro-Lys N-methyltransferase 1 (Homo sapiens) (UniProt Q9BV86). Put plainly: Confirmatory qHTS for Inhibitors of N-terminal methyltransferase 1 (NTMT1): MTaseGlo Assay (AID 1645874). Further: nearly all actives have a fitted effect of over 65% in size. Further: potency means the concentration at half of the fitted maximal effect.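 On activity change, negative = inhibition: luminescence from SAH made as NTMT1 methylates SPKRIA peptide using SAM; series mostly up to about 100 µM; 0% = DMSO control and -100% = no-enzyme control.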 The gist of the method: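 Room-temperature NTMT1 reaction, 30 min, with 100 uM SAM and 1 uM SPKRIA substrate; enzyme 125 nM. Read-out: MTase-Glo luminescence, normalized to no-enzyme and DMSO controls.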

Assay [13] can be described thus: qHTS for Inhibitors of Ubiquitin-specific Protease USP2a Using CHOP2 as the Reporter: Cytotox Assay (AID 652170).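 Further: HCT116 human colon cancer cells at 600 per well; series mostly up to about 46 µM; plate controls were DMSO-treated cells for no effect and wells without cells for full effect; nearly all actives have a fitted effect of over 70% in size.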 The gist of the method:
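Cytotoxicity read as ATP luminescence (CellTiter-Glo) after 72 hr compound treatment at 37 deg C. Cells: HCT116, 600/well in DMEM plus 10% FBS. Normalization between DMSO-treated cells and cell-free wells.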

Assay [14] deals with Ubiquitin carboxyl-terminal hydrolase 2 (Homo sapiens) (UniProt O75604). The experiment in a line: qHTS for Inhibitors of Ubiquitin-specific Protease USP2a Using CHOP2 as the Reporter: K484 Substrate (AID 652173).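 Further: cleavage of internally quenched K48 di-ubiquitin substrate measured as rising fluorescence over time; potency means the concentration at half of the fitted maximal effect; nearly all actives have a fitted effect of over 70% in size.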 The method in brief:
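Kinetic fluorescence (Ex 525/Em 598) tracked cleavage of an internally quenched K48 di-ubiquitin substrate, added as a 100 nM solution. The enzyme was added as a 5 nM USP2 solution before compound pinning, with no-enzyme controls. Buffer: Tris pH 8, beta-mercaptoethanol, CHAPS.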

Sequence of Dual specificity protein kinase CLK4 (Homo sapiens) (Q9HAZ1 whole entry, looked up): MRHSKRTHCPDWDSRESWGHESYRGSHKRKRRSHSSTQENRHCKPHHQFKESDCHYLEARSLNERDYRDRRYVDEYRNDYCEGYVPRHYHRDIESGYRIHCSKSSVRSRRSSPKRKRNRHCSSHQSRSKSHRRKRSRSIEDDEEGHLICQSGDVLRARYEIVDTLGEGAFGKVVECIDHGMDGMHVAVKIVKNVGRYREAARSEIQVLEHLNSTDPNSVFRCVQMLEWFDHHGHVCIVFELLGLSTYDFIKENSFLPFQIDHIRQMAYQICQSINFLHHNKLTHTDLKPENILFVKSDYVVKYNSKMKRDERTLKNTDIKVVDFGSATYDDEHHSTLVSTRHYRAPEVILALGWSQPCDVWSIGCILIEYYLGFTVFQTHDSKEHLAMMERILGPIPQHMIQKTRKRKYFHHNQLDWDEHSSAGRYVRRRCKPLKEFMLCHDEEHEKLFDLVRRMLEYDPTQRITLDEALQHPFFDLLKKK
Sequence of Rap guanine nucleotide exchange factor 3 (Homo sapiens) (O95398 whole entry, looked up): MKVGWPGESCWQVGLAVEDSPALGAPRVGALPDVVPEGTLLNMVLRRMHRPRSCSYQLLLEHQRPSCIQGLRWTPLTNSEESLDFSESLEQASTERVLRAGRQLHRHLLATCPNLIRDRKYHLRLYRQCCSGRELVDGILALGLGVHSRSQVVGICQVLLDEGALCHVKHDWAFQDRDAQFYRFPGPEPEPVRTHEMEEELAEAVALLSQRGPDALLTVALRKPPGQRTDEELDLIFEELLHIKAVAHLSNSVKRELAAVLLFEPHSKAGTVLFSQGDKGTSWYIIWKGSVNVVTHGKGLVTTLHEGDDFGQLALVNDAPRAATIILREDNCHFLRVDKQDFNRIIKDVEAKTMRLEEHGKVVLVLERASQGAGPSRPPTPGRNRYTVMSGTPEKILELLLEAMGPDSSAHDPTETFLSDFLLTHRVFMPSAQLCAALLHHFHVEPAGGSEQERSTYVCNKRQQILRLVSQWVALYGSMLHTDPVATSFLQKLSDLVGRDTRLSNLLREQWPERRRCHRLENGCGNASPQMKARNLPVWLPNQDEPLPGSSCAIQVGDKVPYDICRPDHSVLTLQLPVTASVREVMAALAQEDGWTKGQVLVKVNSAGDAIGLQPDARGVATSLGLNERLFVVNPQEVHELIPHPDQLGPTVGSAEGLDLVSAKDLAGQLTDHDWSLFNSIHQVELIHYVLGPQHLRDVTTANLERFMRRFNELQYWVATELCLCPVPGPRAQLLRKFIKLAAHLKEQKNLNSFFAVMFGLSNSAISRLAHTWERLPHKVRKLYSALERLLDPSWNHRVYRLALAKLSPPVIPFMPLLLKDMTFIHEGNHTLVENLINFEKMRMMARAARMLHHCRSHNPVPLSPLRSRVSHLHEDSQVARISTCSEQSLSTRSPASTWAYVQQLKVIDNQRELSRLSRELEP
Sequence of Calcium and integrin-binding protein 1 (Homo sapiens) (Q99828 whole entry, looked up): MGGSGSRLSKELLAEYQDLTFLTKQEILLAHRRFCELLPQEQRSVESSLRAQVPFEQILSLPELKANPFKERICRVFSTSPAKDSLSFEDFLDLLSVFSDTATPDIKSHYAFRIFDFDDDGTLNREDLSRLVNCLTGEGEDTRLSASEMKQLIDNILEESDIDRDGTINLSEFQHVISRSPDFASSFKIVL
Sequence of Rap guanine nucleotide exchange factor 4 (Homo sapiens) (Q8WZA2 whole entry, looked up): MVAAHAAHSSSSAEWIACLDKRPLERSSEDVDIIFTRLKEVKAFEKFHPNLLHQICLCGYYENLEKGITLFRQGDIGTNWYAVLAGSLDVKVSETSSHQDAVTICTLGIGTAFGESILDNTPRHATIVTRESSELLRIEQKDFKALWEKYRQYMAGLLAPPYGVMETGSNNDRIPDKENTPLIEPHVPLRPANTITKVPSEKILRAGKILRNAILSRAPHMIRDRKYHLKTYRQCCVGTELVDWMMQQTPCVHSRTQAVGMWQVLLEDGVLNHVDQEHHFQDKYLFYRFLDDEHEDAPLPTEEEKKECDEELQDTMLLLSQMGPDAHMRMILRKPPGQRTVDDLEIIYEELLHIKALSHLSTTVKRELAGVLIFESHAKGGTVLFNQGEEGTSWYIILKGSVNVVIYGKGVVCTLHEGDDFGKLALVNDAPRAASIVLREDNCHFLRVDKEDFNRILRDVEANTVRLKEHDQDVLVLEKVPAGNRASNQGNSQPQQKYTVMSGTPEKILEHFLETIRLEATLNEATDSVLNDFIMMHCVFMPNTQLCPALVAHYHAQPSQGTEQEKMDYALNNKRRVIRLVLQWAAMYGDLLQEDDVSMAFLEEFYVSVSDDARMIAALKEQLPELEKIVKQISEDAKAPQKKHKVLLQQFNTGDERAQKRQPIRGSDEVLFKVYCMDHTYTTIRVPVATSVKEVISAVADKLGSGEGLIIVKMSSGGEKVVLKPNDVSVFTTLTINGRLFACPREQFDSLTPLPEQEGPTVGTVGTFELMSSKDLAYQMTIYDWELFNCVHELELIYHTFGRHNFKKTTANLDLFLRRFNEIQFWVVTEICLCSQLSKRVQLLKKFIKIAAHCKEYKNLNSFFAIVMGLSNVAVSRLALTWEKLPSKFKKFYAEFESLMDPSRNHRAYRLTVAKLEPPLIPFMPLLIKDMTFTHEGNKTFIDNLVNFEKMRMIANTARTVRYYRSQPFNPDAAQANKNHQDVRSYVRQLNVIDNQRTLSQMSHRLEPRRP
Sequence of N-terminal Xaa-Pro-Lys N-methyltransferase 1 (Homo sapiens) (Q9BV86 whole entry, looked up): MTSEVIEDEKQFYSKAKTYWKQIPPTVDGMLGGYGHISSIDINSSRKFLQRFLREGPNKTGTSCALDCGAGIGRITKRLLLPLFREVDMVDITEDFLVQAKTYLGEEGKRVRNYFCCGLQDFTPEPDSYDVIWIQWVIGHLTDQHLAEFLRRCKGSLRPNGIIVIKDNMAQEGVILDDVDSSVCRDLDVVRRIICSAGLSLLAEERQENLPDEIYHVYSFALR
Sequence of Ubiquitin carboxyl-terminal hydrolase 2 (Homo sapiens) (O75604 whole entry, looked up): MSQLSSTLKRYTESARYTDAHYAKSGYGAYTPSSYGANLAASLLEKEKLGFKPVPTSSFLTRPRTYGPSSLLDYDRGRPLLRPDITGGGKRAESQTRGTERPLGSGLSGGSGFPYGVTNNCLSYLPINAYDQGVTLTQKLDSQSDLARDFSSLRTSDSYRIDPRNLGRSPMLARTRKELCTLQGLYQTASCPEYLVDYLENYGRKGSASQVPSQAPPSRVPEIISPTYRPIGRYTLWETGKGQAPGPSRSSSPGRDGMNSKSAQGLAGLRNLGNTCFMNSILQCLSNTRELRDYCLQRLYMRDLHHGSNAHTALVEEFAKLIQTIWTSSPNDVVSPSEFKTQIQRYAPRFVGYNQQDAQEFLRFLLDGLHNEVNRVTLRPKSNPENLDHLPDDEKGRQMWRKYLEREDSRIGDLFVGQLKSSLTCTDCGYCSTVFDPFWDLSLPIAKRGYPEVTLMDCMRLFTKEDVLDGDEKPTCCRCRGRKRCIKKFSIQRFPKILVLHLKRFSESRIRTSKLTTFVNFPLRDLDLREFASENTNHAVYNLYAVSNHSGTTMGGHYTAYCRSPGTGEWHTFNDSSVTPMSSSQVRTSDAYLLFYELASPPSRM

On to `COc1cccc(-c2ccc3ncnc(N(C)Cc4ccco4)c3c2)c1`, for which the Potency was 2000 nM (active) in [1], 1780 nM (active) in [2] and 562 nM (active) in assay [3]. Further, in assay [4], the Potency entry was “inactive”. For the same compound, the result in assay [5] and in assay [8] was inactive. The activation in assay [6] is 8.39% [at 17.1 µM]. For the same compound, the activity change, negative = inhibition in [7] was -12.8% [at 12.7 µM].
For `CN(Cc1ccco1)c1ncnc2ccc(-c3ccoc3)cc12`, the Potency in assay [2] is 112 nM (active); in [3] it was 50.1 nM (active). In addition, the Potency entry in assay [4] and in [7] was “inactive” each time. For the same compound, the call in assay [5] and in [6] was inactive.
For `Cc1cnc(NC(=O)c2cc(S(=O)(=O)N(C)C)ccc2N2CCCC2)s1`, the Potency in assay [9] was 8910 nM (active). For the same compound, in assay [10], the Potency result was “inactive”.
Consider `CC(=O)NC(c1ccco1)c1cc(Cl)c2ccccc2c1O` (centres undefined), for which the Potency entry in assay [11] and in assay [4] was “inactive” each time. The compound was classed as inactive in assay [5] and in assay [8]. For the same compound, the activation in assay [6] was 3.62% [at 17.1 µM].
Turning to `Cc1cc(C)nc(NC(=S)N2CCN(c3ncccc3C#N)CC2)c1`, in assay [11], the Potency result is “inactive”. Besides, in assay [12], the Potency was 22400 nM (active).
Consider `CC(=O)NS(=O)(=O)c1ccc(NC(=O)c2cc(-c3ccc(C)c(C)c3)nc3ccccc23)cc1`, for which the Potency entry in [13] and in assay [11] was “inactive” in each case. In addition, the Potency in [14] is 12200 nM (active); in assay [4] it was 44700 nM (active). Also, the outcome in assay [5] and in assay [8] was inactive. In assay [6], the activation is 5.88% [at 17.1 µM]. In [7], the activity change, negative = inhibition was -11.1% [at 12.7 µM].
`CCN(CC)C(=O)CC(c1ccc2c(c1)OCO2)c1c(O)cc(OC)cc1OC` (centres undefined): the Potency entry in [11], in [4] and in assay [7] was “inactive” each time. Also, the compound was classed as inactive in assay [5], in assay [6] and in assay [8].
Consider `COc1ccc(-c2nnc3n2N=C(c2c(OC)cccc2OC)CS3)cc1OC`, for which the Potency entry in assay [11] and in assay [12] was “inactive” in each case.
